This is a sample that favours compounds with a hit; in the whole collection about 1.4% have one here.
H9c2 protect: modulators protecting cardiomyocytes from myocardial damage | H9c2 cardiomyocytes, H2O2 injury protection, ATPLite, 2 h | AID 588492 | 0.63% of 360,000 active | protection from H2O2 cell death, % at 20 µM;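 active means compounds giving at least 50% protection of heart cells from peroxide-induced death in the single-dose screen, raw or plate-pattern-corrected value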;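 further: 0% = DMSO wells with peroxide and 100% = DMSO wells without peroxide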
HSV augment: HSV replication enhancement | HSV replication augmentation in cells, fold increase | AID 1956 | maximum fold increase | 0.005% of 220,000 active; in the data active means maximum fold increase above about 1.5; tested in PC3 cells
beta cell repl: induces beta-cell replication in MIN6 cells. MIN6 cells proliferation, ATPlite luminescence, 48 h; cells starved in 0.2% serum; 100% = growth in 10% serum. 0.29% of 330,000 active. proliferation, % at 10 µM;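 active means compounds whose signal lies at least 3.5 SD above the mean of all wells on their plate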;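 further: 0% = DMSO-treated cells in low-serum medium and 100% = 10% serum control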
pCIP destab: compounds decreasing mouse p/CIP protein stability | F442A p/CIP-EGFP cells, EGFP fluorescence, 16 h | decrease of EGFP signal, % at 10 µM | 0.01% of 290,000 active;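 active means EGFP signal decrease of at least 30% at 10 µM or well 3 SD below plate mean, unless failing retest; inactive means the rest, including hits failing retest or dose response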
Yeast superoxide: caloric restriction mimetics inhibiting age-related superoxide in yeast; 0.18% of 330,000 active; AID 2690; superoxide response (% of plate mean), % at 10 µM; S. cerevisiae aged cells, superoxide DHE fluorescence; active compounds read low;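 active means superoxide response under a set limit, about three screen SD below normal, cut at about 65% in these data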;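 further: yeast aged for seven days with compound at 30 °C before DHE staining; 100% = average MFI of all compound-treated wells on the plate with controls excluded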
V-ATPase pHluor: yeast V-ATPase proton transport regulation by pHLuorin | response, % at 10 µM | S. cerevisiae, pHLuorin cytosolic pH fluorescence | 0.37% of 350,000 active; in the data active means response mostly above about 7.3%, no sharp cut-off; inactive means mostly below about 5.4%; further: actives read high
Starred values were filed as active, the others as inactive.

What do the screens show for `CC(C)(C)C(C(=O)Oc1ccccc1)c1ccccc1` (configuration not stated)?
H9c2 protect: -4; beta cell repl: 0; Yeast superoxide: 102; V-ATPase pHluor: -4

Results for Cc1cc(SCC(=O)N2CCCC2=O)nc2c(C)cccc12 ?
H9c2 protect: -7; beta cell repl: 7; Yeast superoxide: 84; V-ATPase pHluor: 6

How did COc1ccccc1OCC(=O)Nc1cccc(-c2nnc(-c3ccco3)o2)c1 do in these assays?
H9c2 protect: 64*; HSV augment: inactive; beta cell repl: 4; pCIP destab: -6; Yeast superoxide: 98; V-ATPase pHluor: 1

What do the screens show for `C=CCNC(=S)NNC(=O)COc1ccc(Cl)cc1Cl`?
H9c2 protect: -6; HSV augment: inactive; beta cell repl: -1; pCIP destab: -9; Yeast superoxide: 106; V-ATPase pHluor: 5

How did O=NNc1nc2ccccc2n1Cc1ccccc1 do in these assays?
H9c2 protect: 72*; beta cell repl: -2; pCIP destab: 4; Yeast superoxide: 99; V-ATPase pHluor: -3

What do the screens show for `COC(=O)c1[nH]c2cc(OC)c(OC)cc2c1/C=N/Nc1ccccc1`?
H9c2 protect: 75*; beta cell repl: -6; pCIP destab: -1; Yeast superoxide: 86; V-ATPase pHluor: 1

Results for O=P(O)(CCCCP(=O)(O)CCc1ccccc1)CCc1ccccc1 ?
pCIP destab: -3

Results for O=C(NCC1(c2ccccc2)CCCC1)c1cccc(Br)c1 ?
H9c2 protect: -15; HSV augment: inactive; beta cell repl: -3; pCIP destab: -6; Yeast superoxide: 103; V-ATPase pHluor: -1

How did CCOc1ccc(CN(C)c2nc(-c3cccnc3)nc3ccccc23)cc1OC do in these assays?
H9c2 protect: -1; beta cell repl: -2; pCIP destab: -18; Yeast superoxide: 103; V-ATPase pHluor: 16*

What do the screens show for `C(=C\c1ccncc1)/c1ccccc1`?
H9c2 protect: 1; HSV augment: inactive; beta cell repl: -2; pCIP destab: 0; Yeast superoxide: 94; V-ATPase pHluor: 18*

Results for Cc1ccn(CC(=O)N/N=C/c2cc([N+](=O)[O-])ccc2O)n1 ?
H9c2 protect: 67*; HSV augment: inactive; beta cell repl: 0; pCIP destab: -9; Yeast superoxide: 108; V-ATPase pHluor: 0

What do the screens show for `CCOC(=O)c1ccccc1NC(=O)CSc1ccc(-c2ccccn2)nn1`?
H9c2 protect: 57*; beta cell repl: -6; pCIP destab: -1; Yeast superoxide: 91; V-ATPase pHluor: 2

How did COc1ccc([N+](=O)[O-])cc1NC(=O)C(C)OC(=O)CN1C(=O)C2CC=CCC2C1=O (configuration not stated) do in these assays?
H9c2 protect: 1; beta cell repl: 3; Yeast superoxide: 111; V-ATPase pHluor: 11

How did CC(=O)N1CCCc2cc(S(=O)(=O)N3CCCC(C)C3)ccc21 (configuration not stated) do in these assays?
H9c2 protect: -2; beta cell repl: 4; pCIP destab: -8; Yeast superoxide: 120; V-ATPase pHluor: 0

How did O=C(COC(=O)Cc1n[nH]c(=O)c2ccccc12)NNC(=O)c1ccc(Cl)cc1 do in these assays?
H9c2 protect: 66*; beta cell repl: 1; Yeast superoxide: 110; V-ATPase pHluor: -4

Results for COc1cc(Cl)ccc1OC1(C)CCN(Cc2ccc(-c3ccccn3)cc2)C1 (configuration not stated) ?
H9c2 protect: -7

Results for Cc1ccc(C(C)C)c(OCc2ccc(C(=O)N/N=C/c3ccc(O)cc3O)cc2)c1 ?
H9c2 protect: 57*; HSV augment: inactive; pCIP destab: -26; Yeast superoxide: 94; V-ATPase pHluor: 2

How did CCc1ccc2[nH]c(=O)c(C3C(C#N)=C(N)Oc4c3ccc3cccnc43)cc2c1 (configuration not stated) do in these assays?
H9c2 protect: 64*; HSV augment: inactive; beta cell repl: -6; pCIP destab: 3; Yeast superoxide: 104; V-ATPase pHluor: -6

What do the screens show for `CC(=O)Nc1ccc(C(=O)N/N=C/c2ccccc2OC(=O)c2ccc(Cl)cc2)cc1`?
H9c2 protect: 56*; HSV augment: inactive; beta cell repl: -3; pCIP destab: -10; Yeast superoxide: 86; V-ATPase pHluor: -12

Results for Cc1[nH]c2ccccc2c1/C=N/NC(=O)c1ccccc1 ?
H9c2 protect: 3; beta cell repl: -2; pCIP destab: -1; Yeast superoxide: 110; V-ATPase pHluor: -2

Results for Cc1[nH]n2c(=O)cc(C(C)(C)C)nc2c1-c1ccccc1 ?
H9c2 protect: 53*; HSV augment: inactive; beta cell repl: -2; pCIP destab: 0; Yeast superoxide: 100; V-ATPase pHluor: -4

What do the screens show for `CCOC(=O)CSc1nnc(CSc2nc3sc4c(c3c(=O)[nH]2)CCC4)n1C`?
H9c2 protect: 66*; HSV augment: inactive; beta cell repl: 1; pCIP destab: -4; Yeast superoxide: 91; V-ATPase pHluor: 1

How did COc1ccc2nc(NCCNC(=S)NCCCN3CCOCC3)c(C#N)cc2c1 do in these assays?
H9c2 protect: 6; HSV augment: inactive; beta cell repl: 0; pCIP destab: 14; Yeast superoxide: 109; V-ATPase pHluor: 0

Results for CCCCC(CCCC)=N/N=C/c1c(O)n(CC)c2cc(C3=NNC(=O)CC3)ccc12 ?
H9c2 protect: 19; HSV augment: inactive; beta cell repl: 2; pCIP destab: -5; Yeast superoxide: 110; V-ATPase pHluor: -2

What do the screens show for `Cc1cc(F)ccc1-c1cc(C(=O)NC2CCCCC2)[nH]n1`?
H9c2 protect: -6

What do the screens show for `Cc1ccc(NC2=CC(=O)CC(C)(C)C2)cc1Cl`?
H9c2 protect: -6; beta cell repl: 0; pCIP destab: -12; Yeast superoxide: 98; V-ATPase pHluor: 1

How did COc1ccc(/C=N/NC(=O)CCSc2nc3ccccc3s2)cc1OC do in these assays?
H9c2 protect: 7; HSV augment: inactive; beta cell repl: 1; pCIP destab: -5; Yeast superoxide: 110; V-ATPase pHluor: -3

What do the screens show for `Cc1ccc(CNC(=O)COC(=O)c2ccc(S(=O)(=O)N3CCCCCC3)cc2)cc1`?
H9c2 protect: -4; beta cell repl: -1; V-ATPase pHluor: -7

Results for COc1ccc(O)c(/C=N/c2nc3ccccc3n2C)c1 ?
H9c2 protect: 12; beta cell repl: 1; pCIP destab: -1; Yeast superoxide: 109; V-ATPase pHluor: 12*

What do the screens show for `CN(C)C(=O)C(=O)c1cccn1-c1cccc(Cl)c1C#N`?
H9c2 protect: -5; HSV augment: inactive; beta cell repl: 2; pCIP destab: -8; Yeast superoxide: 99; V-ATPase pHluor: 0

What do the screens show for `CCCN(CCC)S(=O)(=O)c1ccc(C(=O)Nc2nnc(-c3cc(OC)cc(OC)c3)o2)cc1`?
H9c2 protect: 54*; beta cell repl: -4; pCIP destab: 7; Yeast superoxide: 119; V-ATPase pHluor: -5

Screening results (PubChem BioAssay)
